ST2 IL33 inh – IL1RL1 inhibition; AlphaLISA ST2-Fc/biotin-IL-33 interaction, 1 h; hit rate 2.3% among 78,000; inhibition, % for hits at 17 µM; in the data active = inhibition above about 30%
Target sequence (Q01638 whole entry, looked up): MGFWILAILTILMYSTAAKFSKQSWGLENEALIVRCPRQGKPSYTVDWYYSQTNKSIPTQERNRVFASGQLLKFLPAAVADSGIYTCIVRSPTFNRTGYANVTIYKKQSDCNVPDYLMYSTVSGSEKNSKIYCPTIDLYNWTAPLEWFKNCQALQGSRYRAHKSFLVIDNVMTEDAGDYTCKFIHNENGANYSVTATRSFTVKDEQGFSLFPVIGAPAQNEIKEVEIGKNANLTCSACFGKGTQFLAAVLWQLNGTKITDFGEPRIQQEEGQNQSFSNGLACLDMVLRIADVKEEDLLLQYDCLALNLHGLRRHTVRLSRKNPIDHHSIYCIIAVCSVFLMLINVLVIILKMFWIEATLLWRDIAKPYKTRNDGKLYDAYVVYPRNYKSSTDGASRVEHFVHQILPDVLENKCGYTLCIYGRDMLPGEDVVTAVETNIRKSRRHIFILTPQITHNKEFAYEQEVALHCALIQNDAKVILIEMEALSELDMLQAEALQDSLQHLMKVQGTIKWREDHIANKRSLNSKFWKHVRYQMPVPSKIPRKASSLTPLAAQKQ
* hit, by the source's call; i = inactive. Shown is part of a subset that was picked to be rich in hits.

SMILES	ST2 IL33 inh
N#CC1=C(N)OC2=C(C(=O)CCC2)C1c1ccc(Br)cc1 (configuration not stated)	i
Brc1cnc2nc(COc3ccccc3)[nH]c2c1	35%*
Cc1ccccc1NCCNc1ccccc1C	34%*
CC1=C(C(=O)OC(C)C)C(c2cccs2)C(C#N)=C(N)O1 (configuration not stated)	i
Oc1ccc(Br)cc1CN1CCC(N2CCOCC2)CC1	i
CC(=O)c1ccc(NC(=O)CCCn2nc(C)c([N+](=O)[O-])c2C)cc1	i
COc1ccc2cc3cc(C(=O)NCC4CCCO4)oc3nc2c1 (configuration not stated)	i
COC(=O)C1C(=O)C2=C(CC1C)NC(C)=C(C(=O)OC1CCCC1)C2c1ccc2c(c1)OCO2 (configuration not stated)	i
O=C(Nc1ccc(N2CCOCC2)cc1)c1ccc(Br)cc1	i
COc1cc2oc(-c3ccccc3)cc(=O)c2c(O)c1OC	i
O=[N+]([O-])c1ccc2c(c1)C=C1CCCCC1(NCc1ccco1)O2 (configuration not stated)	i
COc1ccc2cc(C3CN(CCn4cccn4)CCO3)ccc2c1 (configuration not stated)	i
COCCN1CCCC2(CCN(C(=O)Cn3nc4ccccc4n3)C2)C1=O (configuration not stated)	i
O=C1NC(=Nc2ccccc2)S/C1=C/c1ccc(O)c(O)c1	35%*
Cc1ccc(Cn2cc(CCC(=O)O)c3ccccc32)cc1	i
COC(=O)c1cccc(NC(=S)N[C@H]2CO[C@H]3[C@@H]2OC[C@H]3OCc2ccccc2)c1	i
O=[N+]([O-])c1cccc(C=Nc2ccc(F)cc2)c1O	i
Oc1cc(-c2cccc(Cl)c2)cc2c1OCCN(CCN1CCOCC1)C2	i
COc1ccc(S(=O)(=O)N=C2C=C(C(C)C)C(=O)C=C2C)cc1	i
COc1cc(N/C=C(/C#N)c2nc(-c3ccc(OC)c(OC)c3)cs2)c(OC)cc1Cl	40%*
Cn1c(=O)c2c(nc(NCc3ccccn3)n2Cc2ccc(F)cc2)n(C)c1=O	i
CC1CCCC(NC(=O)/C=C2\Sc3ccccc3NC2=O)C1C (configuration not stated)	i
CN(C)c1ccc(/C=C2\N=C(c3cccc([N+](=O)[O-])c3)OC2=O)cc1	i
OCCCNCc1ccccc1	i
COc1cccc(CNC2CC(C)(C)Cc3nc(C(C)(C)C)ncc32)c1 (configuration not stated)	i
SMILES	ST2 IL33 inh
O=C(c1cn2cc(Cl)ccc2n1)N1CCC2(CC1)C(=O)Nc1ccccc12	i
COc1ccc(N=c2scc(-c3ccc(I)cc3)n2CCO)cc1	55%*
O=C1C2C3CCC(C3)C2C(=O)N1c1cc(Cl)ccc1Cl (configuration not stated)	i
COc1ccccc1CN1CCSCC1	i
COc1ccccc1/C=C1\N=C(c2cccc(I)c2)OC1=O	i
CN1CCN(c2nc(-c3cccs3)cc(C(F)(F)F)n2)CC1	i
CCN(CC)CCNC(=O)C1(O)c2ccccc2NC(=O)N1c1ccccc1 (configuration not stated)	i
COc1ccc(C(=O)C2CCCN(c3nc(C(N)=O)cs3)C2)cc1OC (configuration not stated)	i
O=C(CSc1nnc2c(n1)[nH]c1ccccc12)Nc1nc2ccc([N+](=O)[O-])cc2s1	i
Cn1c(=O)cc(SCC(=O)N2CCC(Cc3ccccc3)CC2)c2ccccc21	i
CCN(CC)CN1C(=O)C(=Nc2cccc(C(F)(F)F)c2)c2ccccc21	32%*
O=C(c1ccco1)N1CCN(S(=O)(=O)c2cccc3cccnc23)CC1	i
Cc1cccc(OCCCN2CCCC2)c1	i
CC(C)C(C(=O)Nc1cccc(C(F)(F)F)c1)N1C(=O)c2ccccc2C1=O (configuration not stated)	i
O=C(O)C1CN(c2ncccn2)CCN1Cc1cccnc1 (configuration not stated)	i
CCC1Oc2ccccc2N(CC(=O)NCCN2CCCC2)C1=O (configuration not stated)	i
COc1ccc(/C=C2\CC(c3ccccc3)=CC2=O)cc1	52%*
CCC(=O)OCCNc1cc(C)c2noc3c2c1C(=O)c1ccccc1-3	33%*
O=c1oc2ccccc2cc1C1=Nn2c(nnc2-c2cccc(F)c2)SC1	i
Cc1ccccc1NC(=O)c1ccc(-c2nnc(-c3ccccc3)o2)cc1	i
COc1ccccc1N(CC(=O)O)S(C)(=O)=O	i
Cc1ccccc1N1CCN(Cc2ccco2)CC1	i
CCSC1=N/C(=C\c2ccc(C(=O)O)cc2)C(=O)S1	i
Cc1ccc(C2CC(c3cccs3)=NN2S(=O)(=O)c2ccc(C)cc2)cc1 (configuration not stated)	33%*
COc1ccccc1NC1=CC(=NS(=O)(=O)c2ccc(C)cc2C)c2ccccc2C1=O	95%*
SMILES	ST2 IL33 inh
COc1cc(Br)c(/C=C2\C(=O)N(c3cccc(Cl)c3)N=C2C)cc1OC	i
O=C(C1CCC(CNS(=O)(=O)c2cccc3nsnc23)CC1)N1CCCCCC1 (configuration not stated)	i
Cc1cc(C)c(C(=O)Nc2ncc(S(=O)(=O)c3ccc([N+](=O)[O-])cc3)s2)c(C)c1	i
COc1ccc2cc(C(N)=O)c(=Nc3ccc(C)cc3)oc2c1	i
CC(C)CC(C(=O)Nc1cccc(Cl)c1)N1C(=O)c2ccccc2C1=O (configuration not stated)	i
Cc1ccc(CNC(=O)CCCn2c(=O)c3sccc3n(Cc3ccccc3C#N)c2=O)cc1	i
C=CCC(CC=C)(NS(=O)(=O)c1ccc(NC(C)=O)cc1)c1ccccc1	i
COc1ccc(N2C(=O)C(N3C(=O)c4ccccc4C3=O)C2c2ccc(F)cc2)c(OC)c1 (configuration not stated)	i
O=C(Nc1ccccc1Br)C12CC3CC(CC(C3)C1)C2	i
O=C(c1cc(C2CC2)[nH]n1)N1CCC(C(O)c2cccs2)CC1 (configuration not stated)	i
Cc1nc(N2CCCCCCC2)ncc1C(C)NC(=O)c1c(C)noc1C (configuration not stated)	i
Cc1cccc(NS(=O)(=O)c2ccc3[nH]c(=O)[nH]c3c2)c1	i
COc1ccc(Cl)cc1C(=O)Nc1ccc(-c2nc3ncccc3o2)cc1	i
COc1ccc(C(=O)Nc2cc(OC)cc(OC)c2)cc1	i
O=S(=O)(c1ccc(-c2csc(=Nc3ccc(Cl)cc3)n2CCCO)cc1)N1CCCC1	40%*
CCNc1ccccc1-c1nc2ccccc2[nH]c1=O	i
CC(=O)N1c2ccccc2C(=O)OC1c1cccnc1 (configuration not stated)	i
COc1cc(Br)cc(C2NC(=O)c3c(sc4c3CCN(C)C4)N2)c1O (configuration not stated)	i
CCOc1ccc2sc(C=NC3CCCCC3)c(O)c2c1	41%*
C=CCc1cc(OC)c(O)c(-c2cc(CC=C)cc(OC)c2O)c1	41%*
O=C(Nc1ccccc1-c1ccccc1)c1ccc(Br)o1	i
CCn1c(CCNc2ccccc2)n[nH]c1=O	i
O=C1Nc2ccccc2C(O)(C(=O)NCCCN2CCCC2)N1c1ccccc1 (configuration not stated)	i
CCN(Cc1ccccc1)Cc1ccc(N(C)C)cc1	36%*

Source: PubChem (Paczesny and Yang Labs, IUPUI and University of Michigan)
